Assay outcomes deposited in PubChem BioAssay by National Center for Advancing Translational Sciences (NCATS).
Only some compounds are listed: those with a hit (about 21% of all), similar ones and a draw of the others.
Cycloheximide cs = affects cycloheximide protein synthesis inhibition readout, counter-screen; cell reporter, cycloheximide protein synthesis inhibition counterscreen; max response, %; 300,000 tested, 12% active; AID 2314; in the data active means max response mostly above about 13%, no sharp cut-off; inactive means mostly below about 14%; further: read at 38.3 µM for the half of the compounds with a filed dose; 0% is about no effect
Shiga inhibitor = Shiga toxin inhibition. inhibition, % at 38.7 µM. AID 2315. 290,000 tested, 9.2% active. Vero cells, Shiga toxin protein synthesis inhibition reporter; in the data active means inhibition mostly above about 28%, no sharp cut-off; inactive means mostly below about 43%; further: 0% is about no effect
NS1 function inh = blocks influenza NS1 protein function. AID 2326. Potency, µM (titrated, usually from 46.1 µM), inactives show top-dose activity, positive = more growth. 270,000 tested, 0.4% active; further: potency means the concentration at half of the fitted maximal effect; actives are rising curves; nearly all actives have a fitted effect of over 50% in size
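OD600 was taken as the measure of yeast growth restored by compound in an NS1-expressing S. cerevisiae strain. Cells had been washed out of glucose medium and diluted 1:100 into galactose -URA medium, pH 6.0.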
Pf growth 48h = inhibits P. falciparum growth in the first generation, 48 h; P. falciparum luciferase growth in erythrocytes, 48 h; Potency, µM (top dose mostly 28.7 µM), for the others: at the highest dose activity change, negative = inhibition, actives largely listed as inhibitors; 310,000 tested, 5.9% active; AID 504832; active means well fitted inhibition curve with a large enough effect; inconclusive means small, poorly fitted or top-dose-only effect, or another doubt; inactive means no such curve, though single readings can be large or run the other way; further: potency means the concentration at half of the fitted maximal effect; on the % scale 0 is the no-effect control and ±100 the full control effect
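Here the parasites carry a stable luciferase gene and grow inside erythrocytes in Albumax-based RPMI medium with compound for one erythrocytic cycle. Activity is scored as loss of luminescent signal.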
Pf growth 96h = inhibits malaria parasite growth, 96 h; P. falciparum luciferase reporter growth, 96 h; Potency, µM (top dose mostly 28.7 µM), for the others: at the top dose activity change, negative = inhibition, most hits filed as inhibitors; 320,000 tested, 6.9% active; active means well fitted inhibition curve with a large enough effect; inconclusive means small, poorly fitted or top-dose-only effect, or another doubt; inactive means no such curve, though single readings can be large or run the other way; further: potency means the concentration at half of the fitted maximal effect; on the % scale 0 is the no-effect control and ±100 the full control effect
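Compounds incubated with erythrocytes infected by luciferase-expressing P. falciparum (2% hematocrit, 0.05% parasitemia final) for 96 hours, 37 C in 5% CO2. Growth inhibition scored as decreased luciferase luminescence.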
SARS PLpro yeast = blocks SARS-CoV papain-like protease in a yeast assay. Potency, µM (top dose mostly 32.9 µM), without a hit: top-dose activity, positive = growth rescue, most hits filed as activators. 330,000 tested, 0.19% active. AID 485353. S. cerevisiae expressing SARS-CoV PLpro, growth rescue; further: potency means the concentration at half of the fitted maximal effect; 0% is about no effect; nearly all actives have a fitted effect of over 55% in size
* marks the source's active call; other numbers are inactive results; ? = inconclusive; / = no result shown; + = active, no number; [ ] = dose if it differs, or a comment. Unless noted, the call rests on the fitted dose curve.

SMILES	Cycloheximide cs	Shiga inhibitor	NS1 function inh	Pf growth 48h	Pf growth 96h	SARS PLpro yeast
COc1ccc(C(=O)OCC[N+]2(C)CCCCC2)cc1	44*	107*	/	20%	7%	-2%
Cc1ccc(CN=c2c([N+](=O)[O-])nn(-c3cccc(Cl)c3)n2O)cc1	8	7	/	?	?	-3%
Cc1cccc(OCC(=O)Nc2cccc3nsnc23)c1	1	-9	-9%	/	38%	-3%
CC(=O)Nc1ccccc1OCC(=O)c1cc(C)n(Cc2cccs2)c1C	66*	127*	-43%	150%	56%	-12%
COc1cc(OC)c2ccc(=O)oc2c1C(CC(=O)N1CCN(c2ccccc2)CC1)c1ccc2c(c1)OCO2 (stereo not drawn)	9	-4	8%	12µM*	13µM*	-3%
c1ccc2[nH]c(SCc3ccc(-c4nnco4)cc3)nc2c1	18*	89*	-12%	105%	?	5%
CCN(c1ccc(NC(=O)COC(=O)CCC(=O)c2ccc(F)cc2)cc1)C(C)C	2	-7	-19%	19%	/	-4%
CN(CC(=O)Nc1ccc(Cl)c(C(F)(F)F)c1)C(=O)CCNC(=O)c1ccco1	/	/	/	10µM*	-25%	2%
O=C1NC2(CCCCC2)C(=O)N1c1ccccc1	-2	-16	5%	0%	/	1%
Cc1ccc2nc(N/C(=N/S(=O)(=O)c3ccc(F)cc3)c3ccccc3)sc2c1	48*	132*	3%	118%	109%	-9%
CCc1ccc(C(=O)CSc2nc3ccccc3c(=O)[nH]2)cc1	14*	30	-5%	/	10µM*	-7%
O=C(NNS(=O)(=O)c1ccccc1)c1sccc1-n1cccc1	-3	-9	5%	-6%	40%	6%
c1cncc(CNc2nc(-c3cccnc3)nc3ccccc23)c1	-4	-10	-3%	?	?	1%
CCNC(=S)N/N=C/c1ccc(OCC(=O)Nc2ccc(C)cc2)cc1	2	-15	10%	/	?	5%
COc1ccccc1NC(=O)CCc1nc2sc3c(c2c(=O)[nH]1)CCCC3	/	/	/	?	?	-2%
Cc1nc(N)sc1C(=O)N/N=C/c1ccco1	-4	2	14%	9%	10%	12%
C[C@H]1COC(=O)[C@@H](Cc2ccc(F)cc2)C/C=C\C[C@@H](CC(=O)N[C@@H](CO)Cc2ccccc2)C(=O)N1	/	/	/	/	/	8%
CCCC(=O)Nc1c(-c2ccccc2)c(=O)c(C)nn1-c1ccc(C)cc1	0	-1	-35%	-2%	-33%	-1%
Cc1ccc(NS(=O)(=O)c2ccc3c(c2)NC(=O)CCS3)c(Br)c1	16	6	10%	6.6µM*	?	-1%
O=C(c1ccc2c(c1)OCO2)N1CCc2ccccc2C1	70*	55*	-8%	40%	7%	-2%
Cc1ccc2nc(/C(C#N)=C\c3cc(C)n(-c4cccc([N+](=O)[O-])c4)c3C)[nH]c2c1	15	-5	18%	/	3.3µM*	-3%
COc1cc(C)cc(CN2CC=C(c3ccccc3)CC2)c1O	0	24	/	1.2µM*	?	-15%
O=C1CSC(c2c(F)cccc2Cl)N1c1cccc(F)c1 (stereo not drawn)	-2	-4	-1%	?	12µM*	6%
CCC1=C[C@@H]2CN(C1)Cc1c([nH]c3ccccc13)[C@@](C(=O)OC)(c1cc3c(cc1OC)N(C)[C@H]1[C@@](O)(C(=O)OC)[C@H](OC(C)=O)[C@]4(CC)C=CCN5CC[C@]31[C@@H]54)C2	-7	-3	/	/	/	/
COc1cccc(-c2cc(C(=O)Nn3cnnc3)c3ccccc3n2)c1	-2	-16	1%	-3%	?	-3%
SMILES	Cycloheximide cs	Shiga inhibitor	NS1 function inh	Pf growth 48h	Pf growth 96h	SARS PLpro yeast
O=C(Nc1ccc(F)cc1)N1CCN(C/C=C/c2ccccc2)CC1	1	-4	-7%	?	-8%	2%
Cc1ccc(C)c(N(C)S(=O)(=O)c2ccc3[nH]cc(C(=O)NCCN4CCOCC4)c(=O)c3c2)c1	-3	-6	-10%	?	/	9%
COc1cccc(C=O)c1OCCCOc1cccc2cccnc12	38*	66*	-21%	113%	0%	0%
O=C(NC1CCN(Cc2ccccc2)CC1)c1cccc(S(=O)(=O)Nc2ccc(F)cc2)c1	/	/	/	4.1µM*	2.1µM*	0%
Cc1occc1C(=O)NNC(=S)Nc1ccccc1	35*	77*	6%	151%	193%	-3%
Cn1c(-c2ccc3c(c2)OCO3)cnc1NCc1cccc(O)c1	25*	44*	4%	-4%	?	0%
CC1(C)Cc2c(sc3nc4n(c(=N)c23)CCC4)CO1	-1	-9	7%	-6%	21%	2%
COc1ccc(NC(=O)C(C)SCc2ccccc2)cc1OC (stereo not drawn)	6	-3	-5%	11%	47%	27%
O=C(NC1CCCCC1)C(c1ccccn1)N(C(=O)c1csnn1)c1ccccc1F (stereo not drawn)	-2	-7	4%	-3%	14%	-5%
CCc1ccc(C(C)NC(=O)COC(=O)c2ccc(-n3cnnn3)cc2)cc1 (stereo not drawn)	/	/	/	/	/	4%
C#CCNc1nc(C)nc2c1nnn2Cc1ccccc1F	-3	-2	-4%	-5%	-16%	1%
C/C(=N\Nc1nncc2ccccc12)c1ccc(C(C)(C)C)cc1	42*	98*	0%	10%	?	8%
CC(=O)Nc1ccc(NC(=O)c2ccc(S(=O)(=O)N(C)c3ccccc3)cc2)cc1	/	/	/	13µM*	?	0%
N#Cc1ccsc1NC(=O)CSc1ncn[nH]1	3	-4	8%	23%	35%	2%
NC(=O)CCCn1c(C(=O)c2cc(Cl)c(N)c(Cl)c2)c2ccc(C(F)(F)F)cc2[n+]1[O-]	/	/	/	5.9µM*	4.7µM*	6%
COc1ccc(C(=O)/C=C/Nc2c(C)n(C)n(-c3ccccc3)c2=O)c(OC)c1	-2	-5	/	-18%	?	0%
Cc1ccc(C(=O)NC2CCCCCC2)cc1S(=O)(=O)N1CCOCC1	28*	30	-6%	-27%	-20%	-2%
Cc1cc(C(=O)CN2CCCCC2)c(C)n1-c1ccc(F)cc1	37*	56*	4%	37%	-25%	-8%
CC(=O)OC(C(=O)NC1CCCCC1)c1ccc(Cl)c(Cl)c1 (stereo not drawn)	-1	0	-2%	?	15%	0%
CN1CCN(CC(=O)NC23CC4CC(CC(C4)C2)C3)CC1	-4	13	-85%	0%	?	2%
CC1(C)Cc2c(sc3c2c(=N)n(Cc2ccco2)c(=O)n3Cc2ccc(Cl)cc2)CO1	-5	37	-61%	5.2µM*	10µM*	-5%
COc1ccc(N(C(=O)CCC(=O)Nc2cc(C)on2)C(C(=O)NC2CCCC2)c2ccco2)cc1 (stereo not drawn)	-2	21	/	-5%	?	0%
O=C(/C=C/Nc1ccccc1Br)c1ccccn1	-7	-20	-92%	-71%	?	/
O=[N+]([O-])c1ccccc1CNCCc1c[nH]c2ccccc12	-1	-2	-3%	2.9µM*	-29%	-5%
C#CCOCCOCCOCCNc1nc(N2CCN(C(=O)Cn3cc(CCCN=C(N)N)nn3)CC2)nc(N2CCN(C(=O)[C@H]([C@@H](C)CC)n3cc(CCCCN)nn3)CC2)n1	/	/	/	?	?	4%
